Experimental findings from PubChem BioAssay (NCATS) are described below.

Records with an inconclusive call do not appear. Entries that show only a call come without a potency. Active and inactive are the calls of the source. Calls come from the whole dose curve; as a rule, active = well fitted curve in the direction sought with a large enough effect; inconclusive = small, poorly fitted or top-dose-only effect, or another doubt; inactive = no such curve, though single readings can be large; an effect the other way counts as inactive or inconclusive.
Potency is the fitted concentration of half-maximal effect.

The first test can be described thus: qHTS of pediatric cancer cell lines to identify multiple opportunities for drug repurposing: Confirmatory screen for Rh30 cells (AID 1347126). Note: nearly all actives have a fitted effect of over 55% in size. Conditions: Rh30 rhabdomyosarcoma cell viability; series mostly up to 45.9 µM. The procedure, abridged:
(§1)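 Cells (500-1,000/well) rested 5 h, then received compounds for 48 h; metabolically active cells were measured by CellTiter-Glo luminescence. Final concentrations spanned up to 46 µM (MIPE, 11-point) or 0.59 nM-46 µM (NPC, 8-point) in primary screens, 11-point in follow-ups.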
A general note: qHTS replaces the single test concentration by a dilution series.
Consider `CO[C@H]1C=CC=C(C)C(=O)NC2=CC(=O)C(NCCN(C)C)=C(C[C@@H](C)C[C@H](OC)[C@@H](O)[C@@H](C)C=C(C)[C@@H]1OC(N)=O)C2=O`, for which the Potency was 3.29 µM (active).

Regarding `O=c1[nH]cnc2c1ncn2[C@H]1CC[C@@H](CO)O1`, the Potency result was “inactive”.

Turning to `C=C1C(=O)[C@@]23C(CC[C@@H]1[C@H]2O)[C@@]12CO[C@]3(O)[C@@H](O)[C@@H]1C(C)(C)CC[C@@H]2O` (stereo not given in full), the Potency is 5.85 µM (active).

Turning to `COc1ncc(-c2ccc3nccc(-c4ccnnc4)c3c2)cc1NS(=O)(=O)c1ccc(F)cc1F`, the Potency was 0.0414 µM (active).

Turning to `CC(=O)Oc1cc2c(s1)CCN(C(C(=O)C1CC1)c1ccccc1F)C2` (stereo not given), the Potency was 2.93 µM (active).

Consider `CCCCCCCCCCCC1=C(O)C(=O)C=C(O)C1=O`, for which the Potency entry is “inactive”.

Turning to `CNC1CCC(N(Cc2cccc(-c3ccncc3)c2)C(=O)c2sc3c(F)ccc(F)c3c2Cl)CC1` (stereo not given), the Potency was 23.3 µM (active).

Turning to `CC1(C)CCC(CN2CCN(c3ccc(C(=O)NS(=O)(=O)c4ccc(NCC5CCOCC5)c([N+](=O)[O-])c4)c(Oc4cnc5[nH]ccc5c4)c3)CC2)=C(c2ccc(Cl)cc2)C1`, the Potency result is “inactive”.

Regarding `O=C1NC(=O)C(=Cc2ccc3c(c2)OC(F)(F)O3)S1`, the Potency entry is “inactive”.

For the compound `O=C(O)c1ccc(-c2c[nH]c3ncc(-c4ccccc4)cc23)cc1C1CCCC1`, the Potency entry was “inactive”.

Another test in a line: qHTS of pediatric cancer cell lines to identify multiple opportunities for drug repurposing: Confirmatory screen for Saos-2 cells (AID 1347127). Note: nearly all actives have a fitted effect of over 60% in size. Conditions: Saos-2 osteosarcoma cell viability; series mostly up to 45.9 µM. The procedure, abridged:
as §1
For the compound `CO[C@H]1C=CC=C(C)C(=O)NC2=CC(=O)C(NCCN(C)C)=C(C[C@@H](C)C[C@H](OC)[C@@H](O)[C@@H](C)C=C(C)[C@@H]1OC(N)=O)C2=O`, the Potency entry was “inactive”.

`O=c1[nH]cnc2c1ncn2[C@H]1CC[C@@H](CO)O1`: the Potency result was “inactive”.

Turning to `C=C1C(=O)[C@@]23C(CC[C@@H]1[C@H]2O)[C@@]12CO[C@]3(O)[C@@H](O)[C@@H]1C(C)(C)CC[C@@H]2O` (stereo not given in full), the Potency was 10.4 µM (active).

`COc1ncc(-c2ccc3nccc(-c4ccnnc4)c3c2)cc1NS(=O)(=O)c1ccc(F)cc1F`: the Potency is 0.0465 µM (active).

`O=C(O)CCC1CCC(c2cc(F)ccc2F)(S(=O)(=O)c2ccc(Cl)cc2)CC1` (stereo not given): the Potency entry was “inactive”.

As for `O=C(O)c1ccc(-c2cc3cccnc3c(-c3ccc4nonc4c3)n2)cc1`, the Potency is 5.22 µM (active).

`CC(=O)Oc1cc2c(s1)CCN(C(C(=O)C1CC1)c1ccccc1F)C2` (stereo not given): the Potency result was “inactive”.

For `CCCCCCCCCCCC1=C(O)C(=O)C=C(O)C1=O`, the Potency entry is “inactive”.

For the compound `CC(=NNC(=S)N1CCC1)c1ccccn1`, the Potency result was “inactive”.

In the case of `O=C1NC(=O)C(=Cc2ccc3c(c2)OC(F)(F)O3)S1`, the Potency result was “inactive”.

Consider `O=C(O)c1ccc(-c2c[nH]c3ncc(-c4ccccc4)cc23)cc1C1CCCC1`, for which the Potency entry was “inactive”.

A short description of another test: qHTS of pediatric cancer cell lines to identify multiple opportunities for drug repurposing: Confirmatory screen for OHS-50 cells (AID 1347128).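 Note: compound exposure lasted 48 h at 37 degrees C; nearly all actives have a fitted effect of over 55% in size.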 Conditions: OHS-50 osteosarcoma cells viability; series mostly up to 45.9 µM. An outline of the steps:
as §1
Turning to `CO[C@H]1C=CC=C(C)C(=O)NC2=CC(=O)C(NCCN(C)C)=C(C[C@@H](C)C[C@H](OC)[C@@H](O)[C@@H](C)C=C(C)[C@@H]1OC(N)=O)C2=O`, the Potency entry is “inactive”.

In the case of `O=c1[nH]cnc2c1ncn2[C@H]1CC[C@@H](CO)O1`, the Potency entry was “inactive”.

For `C=C1C(=O)[C@@]23C(CC[C@@H]1[C@H]2O)[C@@]12CO[C@]3(O)[C@@H](O)[C@@H]1C(C)(C)CC[C@@H]2O` (stereo not given in full), the Potency is 20.8 µM (active).

For the compound `COc1ncc(-c2ccc3nccc(-c4ccnnc4)c3c2)cc1NS(=O)(=O)c1ccc(F)cc1F`, the Potency was 0.233 µM (active).

`O=C(O)c1ccc(-c2cc3cccnc3c(-c3ccc4nonc4c3)n2)cc1`: the Potency is 6.57 µM (active).

As to `CC(=O)Oc1cc2c(s1)CCN(C(C(=O)C1CC1)c1ccccc1F)C2` (stereo not given), the Potency result is “inactive”.

Regarding `CC(=NNC(=S)N1CCC1)c1ccccn1`, the Potency result is “inactive”.

Turning to `O=C1NC(=O)C(=Cc2ccc3c(c2)OC(F)(F)O3)S1`, the Potency result was “inactive”.

Turning to `O=C(O)c1ccc(-c2c[nH]c3ncc(-c4ccccc4)cc23)cc1C1CCCC1`, the Potency entry is “inactive”.

A further test in a line: qHTS of pediatric cancer cell lines to identify multiple opportunities for drug repurposing: Confirmatory screen for SK-N-SH cells (AID 1347129).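 Note: cells exposed to compound for 48 h before viability read; nearly all actives have a fitted effect of over 60% in size.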 Conditions: SK-N-SH neuroblastoma cell viability; series mostly up to 46.1 µM. An outline of the steps: as §1
On to `O=c1[nH]cnc2c1ncn2[C@H]1CC[C@@H](CO)O1`, for which the Potency entry was “inactive”.

Turning to `C=C1C(=O)[C@@]23C(CC[C@@H]1[C@H]2O)[C@@]12CO[C@]3(O)[C@@H](O)[C@@H]1C(C)(C)CC[C@@H]2O` (stereo not given in full), the Potency was 10.5 µM (active).

For the compound `COc1ncc(-c2ccc3nccc(-c4ccnnc4)c3c2)cc1NS(=O)(=O)c1ccc(F)cc1F`, the Potency is 0.187 µM (active).

For `O=C(O)CCC1CCC(c2cc(F)ccc2F)(S(=O)(=O)c2ccc(Cl)cc2)CC1` (stereo not given), the Potency entry was “inactive”.

Regarding `CC[C@@H]1C=C(C)C[C@H](C)C[C@H](OC)[C@H]2O[C@@](O)(C(=O)C(=O)N3CCCC[C@@H]3C(=O)O[C@H](C(C)=C[C@@H]3CC[C@H](Cl)[C@H](OC)C3)[C@H](C)[C@@H](O)CC1=O)[C@H](C)C[C@H]2OC`, the Potency entry was “inactive”.

As for `O=C(O)c1ccc(-c2cc3cccnc3c(-c3ccc4nonc4c3)n2)cc1`, the Potency result was “inactive”.

For `CC(=O)Oc1cc2c(s1)CCN(C(C(=O)C1CC1)c1ccccc1F)C2` (stereo not given), the Potency entry was “inactive”.

Take `CNC1CCC(N(Cc2cccc(-c3ccncc3)c2)C(=O)c2sc3c(F)ccc(F)c3c2Cl)CC1` (stereo not given): the Potency entry is “inactive”.

`O=C1NC(=O)C(=Cc2ccc3c(c2)OC(F)(F)O3)S1`: the Potency result was “inactive”.

On to `Cc1[nH]c(C=C2C(=O)Nc3ccc(S(=O)(=O)Cc4c(Cl)cccc4Cl)cc32)c(C)c1C(=O)N1CCC[C@H]1CN1CCCC1`, for which the Potency is 23.5 µM (active).
